A short description of this experiment: kinase inhibitors against Plasmodium liver-stage infection, cell-based, known kinase inhibitor set, luminescence, hepatoma host viability (AID 624392).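 Further: infected cells incubated roughly two days before readout.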 As to conditions: Plasmodium liver stage in hepatoma cells, luciferase luminescence, concentration not given here; liver cell % of control: measured here: host liver cell viability; parasite % of control: stronger effect = lower value.

Structures are written as SMILES. Values joined by “and” are separate entries in the source; they are usually repeats but may differ in a detail not shown here. Equal entries are not always repeated. Active and inactive are the calls of the source. How the calls were made is not given here.

Consider `NC1=NC(=O)C(=Cc2ccc(-c3ccc(Cl)cc3)o2)S1`, for which the liver cell % of control amounted to 97.6% and the parasite % of control was 73.1% (inactive).

With `COc1cc(NC(=O)c2cncc(-c3ccc(C#N)cc3)c2)cc(C(=O)Nc2cccc(C(F)(F)F)c2)c1`, the liver cell % of control turned out to be 98.8% and the parasite % of control is 101% (inactive).

For `Cc1ccc([N+](=O)[O-])cc1S(=O)(=O)N(C)N=Cc1c[nH]c2ccc(Br)c[n+]12`, the liver cell % of control was determined as 93% and the parasite % of control was 3.49% (active).

Take `CC(C)(C)OC(=O)NC(COc1cncc(Br)c1)Cc1c[nH]c2ccccc12` (configuration not stated): the liver cell % of control stood at 95.1% and the parasite % of control is 98.7% (inactive).

Regarding `O=C(Nc1cccc(-c2csc(Nc3ccccc3)n2)c1)c1cc([N+](=O)[O-])cc(C(F)(F)F)c1`, the liver cell % of control is 92.9% and the parasite % of control was 168% (inactive).

In the case of `CC(C)n1cnc2c(N(C)c3ccccc3)nc(N(CCN(C)C)Cc3ccccc3)nc21`, the liver cell % of control turned out to be 84.5% and the parasite % of control was 24.1% (inactive).

On to `O=C1NC(=O)C(=Cc2ccc(-c3ccc(S(=O)(=O)N4CCNCC4)cc3)o2)C(=O)N1`, for which the liver cell % of control came to 94.8% and the parasite % of control was 303% (inactive).

For the compound `CCC(CO)Nc1nc(Nc2cccc(Cl)c2)c2ncn(C(C)C)c2n1` (configuration not stated), the liver cell % of control amounted to 90.3% and the parasite % of control is 477% (inactive).

As for `O=C(Nc1ccc(-c2csc(Nc3ccccc3)n2)cc1)c1ccccc1`, the liver cell % of control stood at 102% and the parasite % of control is 204% (inactive).

Regarding `CCN1CCN(Cc2ccc(NC(=O)c3ccc(C)c(NC(=O)c4ccnnc4)c3)cc2C(F)(F)F)CC1`, the liver cell % of control came to 104% and the parasite % of control was 100% (inactive).

As to `O=C(Nc1ccc(-c2csc(Nc3cccc(C(F)(F)F)c3)n2)cc1)c1ccccc1`, the liver cell % of control worked out at 106% and the parasite % of control is 69.1% (inactive).

As for `CCN1CCN(Cc2ccc(NC(=O)c3ccc(C)c(NC(=O)c4ccc5n[nH]nc5c4)c3)cc2C(F)(F)F)CC1`, the liver cell % of control came out at 104% and the parasite % of control is 112% (inactive).

On to `COc1ccc(CNc2nc(NCc3ccc(OC)cc3)c3ncn(C(C)C)c3n2)cc1`, for which the liver cell % of control was 107% and the parasite % of control is 168% (inactive).

As for `CCN1CCN(Cc2ccc(NC(=O)c3ccc(C)c(NC(=O)c4nccnc4N)c3)cc2C(F)(F)F)CC1`, the liver cell % of control is 93.8% and the parasite % of control is 155% (inactive).

With `Nc1ccc(-c2cnc(N)c(C(=O)c3cccnc3)n2)cn1`, the liver cell % of control is 97.9% and the parasite % of control is 132% (inactive).

In the case of `Nc1cccc(-c2c[nH]c3ncc(-c4cccnc4)cc23)c1`, the liver cell % of control was determined as 94.3% and the parasite % of control is 42.1% (inactive).

As to `COc1cc(NC(=O)c2cnc(N)s2)cc(C(=O)Nc2cccc(C(F)(F)F)c2)c1`, the liver cell % of control was 98.2% and the parasite % of control is 79% (inactive).

Consider `CCN1CCN(Cc2ccc(NC(=O)c3cc(NC(=O)c4cc(C)on4)cc(OC)c3)cc2C(F)(F)F)CC1`, for which the liver cell % of control was 99.3% and the parasite % of control was 92.3% (inactive).

For `O=C1NN(c2ccccc2)C(=O)C1=Cc1ccc(-c2ccc(Cl)cc2)o1`, the liver cell % of control is 98.7% and the parasite % of control was 92.2% (inactive).

Consider `CC(C)C(CO)Nc1nc(NCc2ccc(S(N)(=O)=O)cc2)c2ncn(C(C)C)c2n1` (configuration not stated), for which the liver cell % of control stood at 95.4% and the parasite % of control is 647% (inactive).

In the case of `NC(=O)c1cccc(-c2cnc(N)c(C(=O)c3cccnc3)n2)c1`, the liver cell % of control is 101% and the parasite % of control was 179% (inactive).

With `C=CC(=O)Nc1cccc(Nc2ccnc(Nc3ccc(N4CCN(C)CC4)cc3)n2)c1`, the liver cell % of control stood at 92.9% and the parasite % of control was 184% (inactive).

With `CC(C)n1cnc2c(Nc3ccc(C(=O)O)cc3)nc(Cl)nc21`, the liver cell % of control is 88.9% and the parasite % of control was 123% (inactive).

Consider `C=CC(=O)Nc1ccc(CN2C(=O)N(c3c(Cl)c(OC)cc(OC)c3Cl)Cc3cnc(NCCCCN(CC)CC)nc32)cc1`, for which the liver cell % of control was 96.7% and the parasite % of control is 227% (inactive).

For the compound `Cn1cc(C=C2C(=O)Nc3cccnc32)c2ccccc21`, the liver cell % of control was 314% and 107% and 104%; the parasite % of control is 4.91% (inactive) and 51.8% (inactive) and 41.5% (inactive).

Take `Nc1cnc(CNc2ccccc2Cl)cn1`: the liver cell % of control is 100% and the parasite % of control is 136% (inactive).

For the compound `Cc1cn(-c2cc(C(=O)Nc3ccc(C)c(NC(=O)C(=O)c4c[nH]c5ccccc45)c3)cc(C(F)(F)F)c2)cn1`, the liver cell % of control was 95.9% and the parasite % of control was 102% (inactive).

As to `CC(C)C(CO)Nc1nc(Nc2ccc(C(=O)O)c(Cl)c2)c2ncn(C(C)C)c2n1` (configuration not stated), the liver cell % of control is 52.3% and 72.3%; the parasite % of control is 13.7% (inactive) and 48.9% (inactive) and 114% (inactive).

In the case of `COc1cc(NC(=O)c2ccnnc2)cc(C(=O)Nc2cccc(C(F)(F)F)c2)c1`, the liver cell % of control was 93.4% and the parasite % of control is 97.5% (inactive).

As for `Cc1ccc(C(=O)Nc2cccc(C(F)(F)F)c2)cc1Nc1ncnc2nc[nH]c12`, the liver cell % of control is 108% and the parasite % of control is 64.6% (inactive).

Take `C=CC(=O)Nc1cccc(Oc2ncnc3[nH]cc(-c4cnc5ccccc5c4)c23)c1`: the liver cell % of control worked out at 100% and the parasite % of control was 112% (inactive).

For the compound `CC(=O)Nc1ccc(C(C)C(=O)Nc2ncc(C(C)C)s2)cc1` (configuration not stated), the liver cell % of control was 53.4% and 52.2% and 52.5%; the parasite % of control was 136% (inactive) and 128% (inactive) and 133% (inactive).

Consider `CCN1CCN(Cc2ccc(NC(=O)c3cc(NC(=O)c4cc(-c5ccc(OC)cc5)n[nH]4)cc(OC)c3)cc2C(F)(F)F)CC1`, for which the liver cell % of control was 90.4% and the parasite % of control is 132% (inactive).

Take `CCN1CCN(Cc2ccc(NC(=O)c3ccc(C)c(NC(=O)CC4NC(=O)C(Cc5ccccc5)NC4=O)c3)cc2C(F)(F)F)CC1` (configuration not stated): the liver cell % of control was found to be 105% and the parasite % of control is 114% (inactive).

Regarding `O=C(Nc1ccc(-c2csc(Nc3ccc(Cl)cc3)n2)cc1)c1ccccc1`, the liver cell % of control came to 103% and the parasite % of control is 110% (inactive).

For `CC(C)n1cnc2c(NCc3ccc(S(N)(=O)=O)cc3)nc(NCc3ccc(S(N)(=O)=O)cc3)nc21`, the liver cell % of control was determined as 102% and the parasite % of control is 108% (inactive).

For `CCN1CCN(Cc2ccc(NC(=O)c3cc(NC(=O)c4cc5cccc(OC)c5o4)cc(OC)c3)cc2C(F)(F)F)CC1`, the liver cell % of control was determined as 93.7% and the parasite % of control was 89.9% (inactive).

On to `Nc1ccccc1CNc1nc(NCCO)nc2c1ncn2CCN1CCOCC1`, for which the liver cell % of control stood at 100% and the parasite % of control was 125% (inactive).

Regarding `CCN1CCN(Cc2ccc(NC(=O)c3cc(NC(=O)c4ccc5n[nH]nc5c4)cc(OC)c3)cc2C(F)(F)F)CC1`, the liver cell % of control was determined as 101% and the parasite % of control was 138% (inactive).

As for `Cc1ccc(-c2c(C(=O)CCl)n(CCO)c3ncnc(N)c23)cc1`, the liver cell % of control was determined as 90.7% and the parasite % of control was 86.5% (inactive).

As to `COc1cc(C(=O)NC2CCN(C)CC2)ccc1Nc1ncc2c(n1)N(C1CCCCC1)CCC(=O)N2C`, the liver cell % of control is 81.9% and the parasite % of control was 520% (inactive).

For `COc1cc(NC(=O)c2cc(C)on2)cc(C(=O)Nc2cccc(C(F)(F)F)c2)c1`, the liver cell % of control worked out at 96.5% and the parasite % of control was 66.6% (inactive).

For the compound `NC1=NC(=O)C(=Cc2ccc(-c3ccc(S(N)(=O)=O)cc3)o2)S1`, the liver cell % of control amounted to 104% and the parasite % of control is 97.3% (inactive).

Take `Cc1ccc(C(=O)Nc2cccc(C(F)(F)F)c2)cc1Nc1cnccn1`: the liver cell % of control amounted to 98.3% and the parasite % of control was 23.7% (inactive).

Take `CC(C)n1cnc2c(NCc3ccccc3)nc(NCc3ccccc3)nc21`: the liver cell % of control turned out to be 91.8% and the parasite % of control was 83.2% (inactive).

In the case of `CC(C)C(CO)Nc1nc(Nc2ccc(Cl)c(C(=O)O)c2)c2ncn(C(C)C)c2n1` (configuration not stated), the liver cell % of control turned out to be 94.7% and the parasite % of control is 116% (inactive).

For `Cc1ccc(C(=O)Nc2cccc(C(F)(F)F)c2)cc1NC(=O)c1c[nH]c2cc(C(F)(F)F)ccc2c1=O`, the liver cell % of control worked out at 97.9% and the parasite % of control was 25.1% (inactive).

With `Cc1cn(-c2cc(NC(=O)c3ccc(C)c(NC(=O)c4cccc(-c5cn[nH]c(=O)c5)c4)c3)cc(C(F)(F)F)c2)cn1`, the liver cell % of control was 97.4% and the parasite % of control is 93.8% (inactive).

As to `COc1cc(NC(=O)c2nccnc2N)cc(C(=O)Nc2cccc(C(F)(F)F)c2)c1`, the liver cell % of control was found to be 97.3% and the parasite % of control is 84.9% (inactive).

For the compound `Cc1ccc(C(=O)Nc2cccc(C(F)(F)F)c2)cc1NC(=O)c1cnnc2ccccc12`, the liver cell % of control stood at 104% and the parasite % of control was 44.2% (inactive).

As to `CN(c1ccccc1CNc1nc(Nc2ccc3c(c2)CC(=O)N3)ncc1C(F)(F)F)S(C)(=O)=O`, the liver cell % of control was 53.6% and 51.8% and 95%; the parasite % of control is 7.61% (inactive) and 53% (inactive) and 167% (inactive).

On to `COc1cc(NC(=O)N2CCNC2=O)cc(C(=O)Nc2cccc(C(F)(F)F)c2)c1`, for which the liver cell % of control turned out to be 104% and the parasite % of control was 223% (inactive).

Turning to `CC(C)C(CO)N(Cc1cccc(F)c1)c1nc(Nc2cccc(Cl)c2)c2ncn(C(C)C)c2n1` (configuration not stated), the liver cell % of control is 91.9% and the parasite % of control is 62.1% (inactive).

Consider `CC(C)Oc1cc(C(=O)N2CCC(N3CCCCC3)CC2)ccc1Nc1nnc(Cl)c(Nc2ccccc2S(C)(=O)=O)n1`, for which the liver cell % of control is 98.2% and the parasite % of control is 81.6% (inactive).

As to `C=CC(=O)N1CCN(Cc2ccc(C(=O)Nc3ncc(Sc4cc(C(=O)N5CCN(C(C)=O)CC5)c(OC)cc4C)s3)cc2)CC1`, the liver cell % of control amounted to 92.4% and the parasite % of control is 597% (inactive).

On to `Cc1nc(Nc2cnc(C=Cc3cc(C(=O)Nc4cccc(C(F)(F)F)c4)ccc3C)cn2)cc(N2CCNCC2)n1`, for which the liver cell % of control came to 92.4% and the parasite % of control is 144% (inactive).

As to `O=C(Nc1ccc(-c2csc(Nc3ccc(Cl)cc3)n2)cc1)c1cc([N+](=O)[O-])cc(C(F)(F)F)c1`, the liver cell % of control came to 106% and the parasite % of control was 97.2% (inactive).

Take `CCN1CCN(Cc2ccc(NC(=O)c3cc(NC(=O)c4cncc(-c5cccs5)c4)cc(OC)c3)cc2C(F)(F)F)CC1`: the liver cell % of control came to 101% and the parasite % of control is 88.5% (inactive).

As to `COc1cc(C(=O)NC2CCN(C)CC2)ccc1Nc1ncc2c(n1)N(CCc1ccccc1)CCC(=O)N2C`, the liver cell % of control stood at 98.4% and the parasite % of control was 343% (inactive).

Take `COc1ccc(CNc2nc(NCc3ccc(OC)cc3)c3ncn(C4CCCC4)c3n2)cc1`: the liver cell % of control was 90.6% and the parasite % of control was 265% (inactive).

Consider `Cc1cc(C(=O)Nc2cc(Nc3ccc4c(C=Cc5ccccn5)n[nH]c4c3)ccc2F)n(C)n1`, for which the liver cell % of control was 75.4% and 84.5% and 95.8%; the parasite % of control is 17.4% (inactive) and 18.3% (inactive) and 40.1% (inactive).

These data come from PubChem BioAssay.
